Assay results: PubChem BioAssay (NCI)
Compounds without any hit were thinned out: in the full panel of roughly 83,000, 20% have a hit.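 Step 1: grow cells in 96-well plates. Step 2: add test compound at a single concentration. Step 3: incubate 48 h. Step 4: record percent growth.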 A number with no mark means an inactive call. Calls of active or inactive are those of the source. How the source made its calls: active means growth percent below 10; inactive means the rest.

Experiments:
Assay in all cases: NCI-60 one-dose screen, 48 h (100 = growth as untreated, 0 = no growth, -100 = all killed)
Details in all cases: 10 µM unless noted
[1] = tested on: HCT-15 colon
[2] = tested on: HT29 colon
[3] = tested on: SNB-75 CNS
[4] = tested on: SNB-19 CNS
[5] = tested on: U251 CNS
[6] = tested on: PC-3 prostate
[7] = tested on: SK-MEL-5 melanoma
[8] = tested on: UACC-62 melanoma
[9] = tested on: LOX IMVI melanoma
[10] = tested on: SK-MEL-28 melanoma

Structure (SMILES)	growth [1]	growth [2]	growth [3]	growth [4]	growth [5]	growth [6]	growth [7]	growth [8]	growth [9]	growth [10]
COc1cc2ncnc(Nc3ccc(S(=O)(=O)Nc4nccs4)cc3)c2cc1OCCCN1CCOCC1	104%	106%	95.1%	104%	100%	99%	108%	98.7%	97.2%	109%
CCN(CC)CC(=O)Nc1c(C)cc(C(=O)NN)cc1C	103%	96.1%	84.9%	97.3%	97.5%	101%	102%	97.6%	94.3%	106%
C[N+](C)(C)CC(=O)N/N=C\c1ccco1	102%	92.6%	83.2%	112%	98.7%	95.8%	101%	101%	101%	105%
Clc1ccc(-c2cnc3nonc3n2)s1	54.4%	83%	102%	91.4%	87.9%	51.8%	24.5%	54.9%	36.5%	94.4%
O=C(c1ccccc1)c1cccc(C(Br)Br)c1	73.4%	63.5%	73.9%	83.6%	88.9%	91.8%	74%	81.1%	80.6%	93.2%
COC(=O)OC1C(O[C@H]2C[C@H]3[C@@H]4CC=C5C[C@@H](O)CC[C@]5(C)[C@H]4CC[C@]3(C)[C@H]2[C@H](C)C(=O)CCC(C)C)OCC(O)C1OC1OCC(O)C(O)C1OC(=O)c1ccc(OC)cc1 (stereo not given in full)	-40.9% (active)	4.87% (active)	0.635% (active)	8.46% (active)	-18.5% (active)	-18.8% (active)	-71.5% (active)	-29% (active)	-38.7% (active)	-55.3% (active)
COc1cc(/C=C2\CN(C(=O)OC(C)(C)C)C/C(=C\c3ccc(O)c(OC)c3)C2=O)ccc1O	98.4%	96.5%	94.8%	87.3%	92.9%	81.7%	93.4%	82.4%	92.4%	111%
CC(=O)O[C@H]1CC[C@]2(C)[C@H]3CC=C4[C@@H]5CC(C)(C)CC[C@]5(C(=O)OCC(COC(=O)C(Cl)Cl)(COC(=O)C(Cl)Cl)NC(=O)C(Cl)Cl)CC[C@@]4(C)[C@]3(C)CC[C@H]2C1(C)C	46.7%	8.55% (active)	85.9%	90.4%	45.1%	22.7%	71.9%	84.4%	65.9%	87.3%
CCCCOC(=O)c1cc(O)c(O)c(O)c1	49.1%	85.3%	55.6%	88.9%	65.2%	80.4%	93.5%	62%	74.4%	90.6%
CCN(C(=O)CCl)C(C)(C)C(SSSC(c1ccc(Cl)cc1)C(C)(C)N(CC)C(=O)CCl)c1ccc(Cl)cc1 (stereo not given)	56.3%	18%	84.3%	117%	63.5%	63.3%	73.5%	-2.54% (active)	66.6%	-24.6% (active)
CN(C)c1nc(-c2cccs2)n2nc(-c3ccc(Cl)cc3)cc2n1	92%	33.2%	-50.4% (active)	21.1%	7.58% (active)	47.1%	64.2%	70.7%	26.5%	79.2%
COc1ccc(/C=C/c2nc3ccccc3c(=O)n2-c2ccc(C#Cc3ccc(C(C)(C)C)cc3)cc2C)c(OC)c1	59.3%	78%	99.4%	105%	75.3%	53%	69.7%	72.6%	80%	109%
CSc1ccc(/C=C2\C=C(CC(=O)NCc3ccc(C(=O)c4ccccc4)cc3)c3cc(F)ccc32)cc1	5.88% (active)	-15.1% (active)	-18.4% (active)	18.2%	-2.89% (active)	12.4%	-51.4% (active)	3.75% (active)	5.66% (active)	18.2%
